NadD block: blocks S. aureus nicotinate mononucleotide adenylyltransferase; AID 602399; inhibition, % at 20 µM; purified NadD enzyme, colorimetric absorbance read-out; 0.78% of 360,000 active; in the data active means inhibition above about 26%
APOBEC3A inh: blocks human APOBEC3A ssDNA deamination | P31941 | recombinant A3A, FAM/TAMRA ssDNA deamination fluorescence | inhibition, % at 20 µM | 0.41% of 330,000 active;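 active means at least 40% inhibition at 20 µM here, with at most 30% in a related deaminase screen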
PfGluPho inh: PfG6PD (Plasmodium falciparum) enzyme inhibition; PfGluPho enzyme, NADPH resazurin-diaphorase fluorescence; inhibition, % at 20 µM; 0.78% of 350,000 active;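 active means inhibition reaching at least a set limit at 20 µM in the primary screen, cut at about 59% in these data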
H9c2 TAG inh: reduces triacylglycerol accumulation in H9c2 cells; Nile Red lipid (TAG) fluorescence; cells loaded with 200 µM oleic acid; inhibition, % at 12.5 µM; 0.66% of 230,000 active; AID 651582;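 active means pattern-corrected inhibition of lipid staining of at least 50% with the nuclear-stain viability signal not falling by more than 50%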
A3G deaminase: APOBEC3G (human) deaminase inhibition | AID 493012 | 0.28% of 330,000 active | Q9HC16 | recombinant A3G, ssDNA deamination FAM/TAMRA fluorescence | inhibition, % at 20 µM;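 active means inhibition of at least 40% at 20 µM, with no more than 30% in the related APOBEC3A deaminase screen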
Target sequence (Q9HC16 whole entry, looked up): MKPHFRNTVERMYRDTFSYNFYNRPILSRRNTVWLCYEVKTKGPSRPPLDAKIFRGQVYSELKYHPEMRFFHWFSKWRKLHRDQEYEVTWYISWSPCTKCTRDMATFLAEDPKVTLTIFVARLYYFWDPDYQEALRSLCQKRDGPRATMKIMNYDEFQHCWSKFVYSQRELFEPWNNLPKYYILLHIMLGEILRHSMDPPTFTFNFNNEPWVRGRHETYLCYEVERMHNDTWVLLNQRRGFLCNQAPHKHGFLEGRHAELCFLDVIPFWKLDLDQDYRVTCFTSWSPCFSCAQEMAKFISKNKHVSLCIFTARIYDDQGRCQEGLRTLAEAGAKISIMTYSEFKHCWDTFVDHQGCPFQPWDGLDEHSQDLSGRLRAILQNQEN
Cardio protect: protects H9c2 cardiomyocytes from peroxide injury; H2O2 injury protection, ATPLite, 2 h; protection from H2O2 cell death, % at 20 µM; 0.63% of 360,000 active; AID 588492;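 active means compounds giving at least 50% protection of heart cells from peroxide-induced death in the single-dose screen, raw or plate-pattern-corrected value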
NadD inh conf: NadD (S. aureus) inhibition, single concentration confirmation; shares compounds with NadD block; purified S. aureus NadD, colorimetric enzyme assay; inhibition, % at 20 µM; 13% of 2,000 active; AID 624309; in the data active means inhibition mostly above about 42%, no sharp cut-off; inactive means mostly below about 42%
Of the large screens only hits and unclear results are named; the others gave an inactive call (follow-up assays come after a bar, where shown). The list is not random: actives were taken first. Their share in the collection is about 2.9%.

Cc1ccc(NC(=O)C2=CN3CCS(=O)(=O)N=C3C=C2)cc1	none
CCCn1c(C(C)Nc2nc(-c3cc(Cl)c(N)c(Cl)c3)cs2)nc2cc(Cl)c(N3CCCCC3)cc21 (stereo unspecified)	NadD block 33 (no result: H9c2 TAG inh) | NadD inh conf inactive
CNc1ccc(Br)cc(C(=O)/C=C/c2ccc(Cl)cc2Cl)c1=O	NadD block 62 | NadD inh conf inactive
O=c1[nH]c(C(Cl)Cl)nc2sc3c(c12)CCN(Cc1ccccc1)C3	NadD block 32 (no result: APOBEC3A inh, H9c2 TAG inh, A3G deaminase) | NadD inh conf 59
O=C(CSc1nc2c(cnn2-c2ccccc2)c(=O)[nH]1)c1ccc(Cl)cc1	NadD block 37 (no result: H9c2 TAG inh) | NadD inh conf inactive
Cc1cccc(NC(=O)C2CCN(S(=O)(=O)c3cccc4nsnc34)CC2)n1	none
COc1cc2oc(=O)cc(CN3CCN(c4ccccc4F)CC3)c2cc1Cl	NadD block 39 (no result: APOBEC3A inh, PfGluPho inh, H9c2 TAG inh, A3G deaminase) | NadD inh conf inactive
CC1CCN(C(=O)CCCl)c2ccccc21 (stereo unspecified)	none (no result: APOBEC3A inh, A3G deaminase)
CCN(CC)C(=O)c1[nH]cnc1C(=O)N[C@@H](CC(C)C)C(=O)OCc1ccccc1	none (no result: H9c2 TAG inh)
COc1ccc(NC(=O)Nc2cc(C(C)(C)C)on2)cc1OC	none (no result: H9c2 TAG inh)
CC/C(=C\c1ccc(N(C)C)cc1)c1ccncc1	none (no result: APOBEC3A inh, A3G deaminase)
O=c1c2c3nc4ccccc4nc3n(Cc3ccccc3)c2ncn1Cc1ccco1	NadD block 39 (no result: APOBEC3A inh, H9c2 TAG inh, A3G deaminase) | NadD inh conf inactive
Cc1c(CN(C)C(=O)C2CCC(=O)N(Cc3ccccc3F)C2)[nH]c2ccccc12 (stereo unspecified)	none (no result: APOBEC3A inh, A3G deaminase)
COc1cc(/C=C2\SC(=O)N(Cc3ccc(F)cc3)C2=O)cc([N+](=O)[O-])c1O	NadD block 38 | NadD inh conf inactive
COc1ccc(NC(=O)c2c(Nc3ccccc3)sc(C(=O)c3ccc(F)cc3)c2N)cc1	NadD block 33 | NadD inh conf inactive
COC(=O)Cc1cc(C)cc2c(=O)cc(-c3ccoc3)oc12	none
COc1ccccc1NS(=O)(=O)c1cc(NC(=O)Nc2ccc(Cl)cc2Cl)ccc1N1CCCCC1	NadD block 42.7 (no result: H9c2 TAG inh) | NadD inh conf inactive
CCOc1ccc(CCN2C(=O)C(=O)N([C@@H](Cc3ccccc3)CN3CCC[C@@H]3CN3C(=O)C(=O)NC[C@@H]3Cc3ccc(O)cc3)C[C@@H]2Cc2ccccc2)cc1	none (no result: APOBEC3A inh, PfGluPho inh, H9c2 TAG inh, A3G deaminase)
CCOC(=O)c1ccc(N=C2C(=S)N(c3ccc(C(=O)OCC)cc3)C(=N)N2/N=C/c2ccccc2)cc1	NadD block 39 | NadD inh conf inactive
O=C(N[C@H]1C/C=C\C[C@H](CC(=O)N(CCO)Cc2ccccc2)C(=O)N[C@H](Cc2c[nH]c3ccccc23)COC1=O)OCC1c2ccccc2-c2ccccc21	NadD block 32 | NadD inh conf inactive
COc1cccc(NC(=O)CSc2nnc(Cc3ccc(C)cc3)c(=O)n2N)c1	none
CCOc1ccc(-c2c(C(=O)N/N=C/c3cccs3)nnn2-c2nonc2N)cc1	none (no result: H9c2 TAG inh)
O=C(N/N=C/c1ccccc1C(=O)O)c1cccc(S(=O)(=O)Nc2cc(Cl)ccc2Cl)c1	none
COc1cc([N+](=O)[O-])c(OC)cc1SCc1n[nH]c(=S)n1-c1ccc(F)cc1	none
Cc1cc(C)c2cccc(N)c2n1	none (no result: H9c2 TAG inh)
O=C(NC1CC1)C1CCN(S(=O)(=O)c2cc([N+](=O)[O-])ccc2Cl)CC1	NadD block 52 | NadD inh conf inactive
COc1cc2nc(N3CCNCC3)nc(N)c2cc1OC	NadD block 34 (no result: H9c2 TAG inh) | NadD inh conf inactive
CC(C)C[C@H]1CN([C@@H](Cc2ccc(O)cc2)CN2CCC[C@@H]2CN2C(=S)NC[C@@H]2Cc2ccccc2)C(=S)N1CCc1ccccc1	NadD block 31.8 (no result: APOBEC3A inh, PfGluPho inh, H9c2 TAG inh, A3G deaminase) | NadD inh conf inactive
Cc1ccc(Cn2c(C(C)Nc3nc(-c4ccc(C)cc4)cs3)nc3cc(Cl)c(Cl)cc32)cc1 (stereo unspecified)	NadD block 35 | NadD inh conf inactive
N#Cc1c(OCC(=O)c2ccccc2)nc2c(c1-c1ccco1)CCc1ccccc1-2	NadD block 31.5 (no result: H9c2 TAG inh) | NadD inh conf inactive
CCOC(=O)C1=C(C)N=c2s/c(=C\c3ccc(OC(C)=O)c(OCC)c3)c(=O)n2C1/C=C/c1ccccc1 (stereo unspecified)	NadD block 54.1 | NadD inh conf inactive
CCOc1ccc(CCN2C(=S)N([C@@H](CC(C)C)CN3CCCC3CN3C(=S)NC[C@@H]3Cc3ccc(O)cc3)C[C@@H]2CC(C)C)cc1 (stereo partly specified)	NadD block 36.4 (no result: APOBEC3A inh, A3G deaminase) | NadD inh conf inactive

Compound activity as filed in PubChem.
